Assay results published in PubChem BioAssay AID1508600 (Functional Genomics Laboratory (NCATS/FGL), 2020).
Hit rate of the full screen: of about 53,000 sequences, about 3,700 (7%) were called active.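 The calls were made as follows: active = gene knockdowns whose robust z-score for IL-1 alpha signal is at least 2 or at most -2, so actives lie on both sides; inactive = the rest.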 Only a selection was taken, and actives are over-represented in it overall.

Experiment: Components of the Cytosolic LPS Sensing Pathway: Gene Identification via Genome-wide siRNA Screen;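 also: robust z of the log signal after scaling to non-targeting control siRNA wells of the plate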
Details: RAW264.7 macrophages, IL-1a HTRF, actives lie on both sides, screened at 100 nM (by protocol), cells primed 5 h with Pam3CSK4 first
Procedure, shortened: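 Using IL-1a HTRF as read-out, the screen measured release from RAW264.7 cells after 48h siRNA knockdown (100 nM), 5 h Pam3CSK4 priming and 24 h cytosolic LipidA. Values were expressed relative to negative-control wells as robust z-scores.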

z-score, inactive:
GGAUGUGUUAUCGGUGCUCTT against Mup21 -0.303
GGACCAGCUUUUCAACAUUTT against F8 0.141
GGCCUUGAAUGAGCAUCAUTT against Krr1 0.548
CCAGUGUUGGUAACAAUAUTT against Stat4 0.0489
GGCUUUGUAGCGAUAACAATT against D930030D11Rik -0.936
CCCUCAUAACUAAUGCUGUTT against Pip5kl1 -0.276
GGUUCUUGCUGAGAGCAUGTT against Rft1 0.943
GCAACUGUUACUUCUCAACTT against Lrif1 0.598
CCCUGGUAAACACCAAUAGTT against Ctnna1 0.849
CCCUCACUAUAACACUAUUTT against Six5 -0.418
GCUACUCGCGUUUAAUUUUTT against Slc9a9 -0.238
GGAUAUUUCAGUUGGCGGGTT against Lama2 -0.158
GGAACAUAUGCAGAAUUUATT against Adgrb3 0.509
GCGGCUAAUUCGUUCUUUCTT against Atp8a1 0.708
UCAGCGAGCUUUAACCUUUTT against Olfr1028 0.26
GCAUGAAUCGUGCGAAGAUTT against Zfp871 0.903
GCUAGAGUAGCUUUGGGCATT against Glra3 1.37
GGGCAUGAGAAAUCCACAGTT against Rhox9 -1.23
GGCUCAGUACUUUCUAAAATT against Vmn1r72 -0.637
GGAGAAGAAAAAGAAGGACTT against Pak1 -0.932
GGCUGAAUCGGCAUUUCCATT against Klhdc3 -0.184
GGAAAUGAGACGAAGGAGGTT against Kpna6 -0.642
CGACUACCAACAGUUCAUATT against P2rx6 1.14
CGGAAAGUCCGGUUUCGAATT against Grxcr1 0.156
GGUUAUAUAAGCAUCAAGGTT against Adamts18 -0.621
GCGAGAGAUGAAAUGGGUGTT against Tbc1d10c 1.07
GGCUACACUCUGACAGCACTT against Znhit2 -0.666
GGGCUACUUCCUGACUAAATT against Ube2s -0.505
GGUAGUGCCAUAAUUUCUGTT against Nipal2 -0.782
GGUUCAUGUCAUCUUUAACTT against Calr -1.21
GCGUGAGCUAAUGUUCACATT against Agpat2 -0.255
GCAAUCUAUAAGAGGUACATT against Axin2 1.79
GGCCUAUCUUGUUUAUUUGTT against Tgtp1 -0.316
GGACAACCAAGGAAGAAACTT against Fam205c 0.816
CCCUGUAAGGUUGAUUGUGTT against Oog3 0.535
GGUUCAACUUCACACUGAGTT against Mettl22 1.08
GGACAGUAUAGUGGAGAUCTT against Fgf22 1.66
GCAAUGUGACCAAGACAAUTT against Prelid1 0.739
GCACGUGGAUCCUAACAAGTT against Exd1 -1.84
GGACAAUAGAUGUGUUUGATT against Ddb2 1.57
GGAUGUCUUUUUAAGGUUUTT against Eid1 0.987
GGAUUGUCCACAUGGAACUTT against Ccl27a -0.112
CCCAUGACUAUCCAAACAATT against Kcnmb2 -1.52
GGGUAUUUCCUGGUGGAUUTT against Mrps6 0.221
GGGACAACGCACUCCAACATT against 1810024B03Rik 0.904
GUUGUCCAUAUCAUGUUUGTT against Olfr569 1.28
GGCUCUGUUCUCCACAUUGTT against Phf5a -1.6
GGAGGAUGGAGUCAUAUAUTT against Gm773 -0.41
GCUGAAAACACACCUAGCATT against Gin1 1.19
CCUACUUACUCCUGUAUAATT against Adam3 1.77
GGGUGUCUUCAACAAGUACTT against Dnttip1 -1.71
GCUGGAGAACCUCCCUAAATT against Mrps33 1.14
CGGUAUCACGGUUAUCCUUTT against Olfr215 0.932
CCUGUGCUCUGAGUUUGGCTT against Tmem270 0.00319
GGUGAUGCCACUAGUGAAGTT against Scx -0.123
GCGUCUCAUAGAGUUGGUGTT against Mblac2 0.0617
GGUUAUAGACAAGAUCGAUTT against Comp 0.536
CCACCGGAUCGAAGACAGUTT against Tanc2 -1.28
GCUAUUCAAUCUGAGGAAATT against Olfr1278 0.246
GGAAGUGGAACACAUGAUCTT against Zfp346 -0.449
CGAGGAGUUGGAUUUCAGGTT against Dnmbp -0.713
GGCAAGAUCCACAAUGAUGTT against Lgals2 -0.996
GGGAAGUCUACAUAAAUCCTT against Gpr176 -0.544
GGCCUCCUAAGAGGACUCATT against Dach1 -1.11
GGAAUUCCAAGUCAUUAUUTT against B230340J04Rik 0.664
GCUGAGAGGUAAAGACACATT against Cntd1 0.116
GGAAAUAUGGCAAGAAUUUTT against Rgs7 0.781
CGUGUGCAAAGAAGCUAAATT against Mdm2 1
CGAGAAAGUAUUGACCGAGTT against Anxa5 -0.524
CCAAGCCUCCAAUGGUCAGTT against Stat6 -0.623
GCCUUUUAUACAUGUUUGATT against B130024G19Rik -1.55
GGGUAUUGGUUUUAGAGCATT against Emd 0.37
GCCAACAGAAAUAAGCCUUTT against Sorcs1 0.221
GGUUCAAGGCAACACUGUGTT against Ankrd13d -1.54
GCUGAGGAAAUGCGAAGUCTT against Tmem98 0.0406
GGAUACUCCUCUGAGUAGUTT against Mtmr11 -0.469
GCGACAAAUCAAAAAGGCCTT against Dnajb9 -0.0942
CCAGGAGUCGAGUGAUGGUTT against Rtl1 0.886
GGCUUUCAAGAUUCAGUGATT against Gsta1 0.103
CCAUCUAACCCUAUAUUAGTT against G6pdx -1.21
GCUCAUUCUCAAAGGCUUATT against Rdh12 0.659
GCUCAACAGCAGUGACGAUTT against Nras -0.701
GGUUAUGAUCGGCAUCGCUTT against Fam24a -1.46
CCUAGAGUCUCAGGACUGUTT against Actrt3 0.682
GGUAGAAGAGAGUAUCAACTT against Commd1 1.28
CCGAAAUCCUACAUAUAUGTT against B430209F14Rik -0.306

z-score, active:
CGAUGUACUCCAUGUUGGGTT against Bpifb6 3.47
GGUGGUGGAAUGCUAAAAATT against Gys1 2.29
CCUAGACUUGAACAAACACTT against Lsm12 -2.11
CCAUCAGGACUCGUGAAUGTT against Fign -2.09
GGACCUUUCAUCAACCCAUTT against Olfr676 2.13
GGCUGCUGUUAACAAGCUGTT against Wdr13 -2.41
GCCCAUUGUUACCUUGUACTT against Klb -2.06
GGGAAUUUGGGCAUGAUCATT against Olfr44 -2.02
CCGAGUCUUGAACUAGGCATT against Six2 -2.01
CGGAUUCAGUAUUAGCAAUTT against Ogt -2.4
GGGUUGUGGCUGCUACUAUTT against Pira2 2.18
GGCCAAGGAAAUAUCAAUGTT against Alg14 2.69
GCAGGGUACUGGCUAAAUATT against Cd40 2.93
GGAAGACAUGAAAUUGUUCTT against Psma3 -2.69
CGAGGAUGACUUGAUGACCTT against Ajm1 -2.18
CCCUCAAAGACCUGUACAUTT against Gm266 2.78
CCAGAAACGAUGCAUUCAUTT against Olfr124 2
GAAUCCCUUCGAGUACGACTT against Fxyd2 3.17
CGGUUCUGGUGCAUUCACATT against Olfr242 -2.06
GGAUAUGCUCUCUUGGCUCTT against Ctsk -2.07
GCCCUCCGAGAAAAACAUCTT against Gjb5 2.05
